Shown are actives, neighbours in structure and some others; about 3.4% of the full set was active somewhere.
TRPM1 prom inh = reduces MITF-dependent TRPM1 promoter luciferase signal; AID 488899; 330,000 tested, 0.83% active; inhibition, % at 12.5 µM; SK-MEL-5 TRPM1 promoter luciferase, 24 h;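 active = mean inhibition across replicates of 60% or more, whatever share of single replicates reaches that level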
HIF-2a inh = inhibitors of HIF-2a; 786-0 RCC cells HIF-2a reporter, luciferase luminescence, overnight; inhibition, % at 18.8 µM; 360,000 tested, 0.72% active; AID 624352;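 active = inhibition of the luminescence signal of 40% or more relative to plate controls, in a single-dose primary screen at 18.75 µM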
Shn3 inh set2 = Schnurri-3 reporter inhibition in Clone20 osteoblasts; Clone20 osteoblast Shn3 3'UTR firefly luciferase, 24 h; inhibition, % at 12.5 µM; 360,000 tested, 0.52% active; AID 588674;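 active = mean inhibition of at least 75% with every replicate also reaching 75%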;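 note: 0% = median of neutral control wells and 100% = pilot-screen positive control compound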
TWEAK Fn14 block = TWEAK-Fn14 signaling inhibition | TWEAK-stimulated Fn14 reporter cells, luciferase luminescence, 8 h | inhibition, % at 10 µM | 360,000 tested, 2% active | AID 1159606; in the data active = inhibition above about 50%
EBV LMP1 NFkB = Epstein-Barr LMP1 NF-kappaB reporter inhibition; 350,000 tested, 0.69% active; AID 504558; LMP1-induced NF-kappaB luciferase reporter cells, luminescence; inhibition, % at 12.5 µM; in the data active = inhibition above about 41%;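 note: 0% = neutral control wells and 100% = reference inhibitor control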
TROY NFkB inh = TROY signaling inhibition; 360,000 tested, 0.98% active; inhibition, % at 10 µM; Q293 LMP1-TROYcd NF-kB luciferase reporter, 4 h; AID 1347056;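 active = compounds whose plate-normalised and pattern-corrected inhibition of the luciferase reporter signal at the single screening dose is 50% or more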
* hit, by the source's call; ? = inconclusive; nt = no result shown.

SMILES	TRPM1 prom inh	HIF-2a inh	Shn3 inh set2	TWEAK Fn14 block	EBV LMP1 NFkB	TROY NFkB inh
S=C(Nc1ccc(Cl)c(Cl)c1)NC1CCCCC1	-31	-227	9	63*	2	19
CCCCCC1=CCC/C1=N\NC(=O)c1ccc2c(c1)OCO2	0	19	8	2	-6	-26
Cc1cccc(NC(=O)C(C)Sc2ncnc3sccc23)c1 (stereo unspecified)	nt	-47	38	16	3	13
Cc1nnc(N2CCCC(C(=O)Nc3cc(F)ccc3F)C2)c2nn(-c3ccccc3)c(C)c12 (stereo unspecified)	?	18	22	39	55*	53*
CNS(=O)(=O)c1cccc(C(=O)OCC(=O)N2CC(C)OC(C)C2)c1 (stereo unspecified)	-3	9	8	16	12	-18
CC(=O)c1ccc(N=Nc2ccc(C)cc2)cc1	-6	-91	6	68*	-10	61*
CCCN(CC(=O)Nc1ccc(Cl)cc1Cl)C(=O)c1ccc(=O)[nH]c1	8	12	5	10	-5	-10
CCOC(=O)C1=C(O)/C(=C/c2ccc(-c3ccccc3C(=O)O)o2)SC1=Nc1ccc(C)cc1	1	26	nt	58*	-5	2
CCOCCCNC(=O)/C(C#N)=C/c1ccc(-c2ccc(S(=O)(=O)N3CCOCC3)cc2)o1	-6	17	-6	24	3	8
CC(=O)N(C)c1ccc(NS(=O)(=O)Cc2ccccc2)cc1	22	-22	-26	45	-6	57*
CC1CCN(c2nc(Cl)nc(Nc3ccc([N+](=O)[O-])cc3)n2)CC1	-11	-17	2	4	2	-3
COc1cccc(C(C(=O)NC2CCCC2)N(Cc2ccccc2OC)C(=O)c2ccco2)c1 (stereo unspecified)	6	15	13	74*	4	nt
Cc1cc2c(=O)oc(-c3ccc(F)cc3)nc2s1	-1	-45	19	53*	0	-16
COc1ccccc1N1CCN(C(=S)Nc2ccc(F)cc2)CC1	1	6	18	37	22	53*
CC(C)N(C(=O)[C@H]1C[C@H](CC(=O)NCCCN(C)C)C(=O)N2CCc3c([nH]c4cc(-c5ccco5)ccc34)[C@]12C)C(C)C	73*	-30	-26	15	-5	-1
C[C@@H]1CN([C@@H](C)CO)S(=O)(=O)c2ccc(Br)cc2O[C@@H]1CN(C)S(=O)(=O)c1cn(C)cn1	nt	9	-1	-12	-10	2
CCOC(=O)c1cc2c(=O)n3ccccc3nc2n(C)c1=NC(=O)c1c(-c2c(F)cccc2Cl)noc1C	-3	10	21	-16	-12	-16
CC1=NN(c2ccccc2)C(=O)/C1=C\c1cn(-c2ccccc2)nc1C	-11	9	6	-18	1	-6
Cc1ccc(NC(=O)/C=C/c2cccc(C(F)(F)F)c2)cc1	-20	-45	3	18	-1	-3
Cc1cccnc1C(NC(=O)C1CCN(CCOc2ccc(F)cc2)CC1)c1ccc(F)cc1 (stereo unspecified)	nt	-5	9	6	nt	26
Cc1ccccc1N1C(=O)[C@@H]2Cc3ccccc3CN2C1=O	-5	11	-5	-7	0	-8
O=C(NCCc1ccccc1)c1ccc2c(c1)OCO2	53	54*	22	94*	49*	70*
Fc1ccc(C2CC(c3ccc(F)cc3)n3ncnc3N2)cc1 (stereo unspecified)	1	18	9	-8	10	-5
CCOc1ccc(Cl)cc1CNCCCSc1nc(C)cc(C)n1	-4	20	53	9	3	1
CC1CCN(c2ccc(-c3cccc(NC(=O)c4ccco4)c3)nn2)CC1	-35	-80	-49	53*	18	22
SMILES	TRPM1 prom inh	HIF-2a inh	Shn3 inh set2	TWEAK Fn14 block	EBV LMP1 NFkB	TROY NFkB inh
O=C(Nc1ccc2ccccc2c1)c1ccccc1Cl	nt	-250	-67	15	-26	-44
CC1=C(C(=O)OCC(C)C)C(c2ccccc2Cl)NC(=O)N1C (stereo unspecified)	8	-24	4	-24	-5	-11
CC(C)Cc1nc2oc3c(NCC(C)O)ncnc3c2c2c1CCCC2 (stereo unspecified)	13	9	2	2	-2	3
O=C1c2ccccc2C(=O)N1Cc1ccccn1	0	18	-4	-6	-4	4
CCCc1ccc2oc(C(=O)N3CCN(c4cnccn4)CC3)c(C)c2c1	0	-18	1	-36	2	34
O=C(NCc1ccccn1)[C@@H]1CCCN1C(=O)[C@@H]1CCCN1C(=O)c1cccc(Cl)c1	nt	3	nt	-1	nt	0
NC(=O)c1c(NC(=O)c2ccccc2)sc2c1CCc1ccccc1-2	-41	-290	-105	56*	-51	-30
COc1ccc(N2CCN(CCNC(=O)CCCn3c(=O)[nH]c4cc(Cl)ccc4c3=O)CC2)cc1	11	4	-2	1	81*	18
CCCN(CCC)Cc1c(C(=O)N/N=C/C(C)=C\c2ccco2)nnn1-c1nonc1N	69*	15	3	0	-11	10
CN(C)c1ccc(/C=N/n2ncc3ccccc32)cc1	25	-222	-9	54*	-34	23
C/C(=N\NC(=O)C(C)Oc1ccc([N+](=O)[O-])cc1)c1ccccn1 (stereo unspecified)	83*	-17	83*	19	20	4
O=C(O)c1cc(NC(=O)c2ccc(Cl)c([N+](=O)[O-])c2)cc(C(=O)O)c1	5	13	3	-12	-18	5
COc1cccc(CNC(=O)N2CCN(c3ccccc3)CC2)c1	7	0	7	14	1	-1
O=S(=O)(O)c1ccc(O)c2cc(Nc3ccccc3)ccc12	6	3	-13	79*	15	-3
CCc1cc2c(N3CCN(c4ccccc4)CC3)ncnc2s1	10	-32	83	61*	44*	20
Cc1cccc(Cn2nc(-n3cccc3)c3c(C)cc(C)nc32)c1	10	4	-13	-12	47*	-38
N#Cc1cc2cc3c(cc2nc1SCC(=O)N1CCOCC1)OCCO3	34	36	13	97*	37	76*
Cc1nn(CC(=O)OCC(=O)c2ccccc2)c(C)c1[N+](=O)[O-]	6	3	-11	-19	-6	-6
Nc1ccc2c(c1)C(=O)C(=O)c1ccccc1-2	107*	93*	97*	105*	86*	59*
O=C(COC(=O)CCC(=O)N1CCOCC1)Nc1ccc(Br)cc1Br	-15	-28	-12	-11	-8	-10
O=C(c1cnc(N2CCN(c3ccccn3)CC2)c2ccccc12)N1CCN(c2cccc(Cl)c2)CC1	27	5	84	91*	29	46
CCOc1cc2[nH]c(=O)n(CCCN3CCN(c4ccc(OC)cc4)CC3)c(=O)c2cc1OCC	20	21	30	87*	3	3
c1ccc(-c2noc(-c3ccc4ccccc4c3)n2)nc1	79*	88*	89*	105*	82*	86*
CCc1cc2c(COC(=O)c3cc(S(=O)(=O)N4CCOCC4)ccc3F)cc(=O)oc2cc1O	20	19	1	9	4	45
